Results as given in PubChem BioAssay AID652054 (National Center for Advancing Translational Sciences (NCATS), 2013).
Hit rate of the full screen: of about 360,000 compounds, about 9,100 (2.5%) were called active. Another 4% or so got no clear call; they are omitted. This excerpt belongs to a sample that is enriched for actives. Values without a mark were called inactive. Rule as the data show it: active = max response below about -50%; inconclusive = no clear call, values can overlap the other calls; inactive = above that.

Target: D(3) dopamine receptor (Homo sapiens) (UniProt P35462)
Sequence (P35462 whole entry, looked up): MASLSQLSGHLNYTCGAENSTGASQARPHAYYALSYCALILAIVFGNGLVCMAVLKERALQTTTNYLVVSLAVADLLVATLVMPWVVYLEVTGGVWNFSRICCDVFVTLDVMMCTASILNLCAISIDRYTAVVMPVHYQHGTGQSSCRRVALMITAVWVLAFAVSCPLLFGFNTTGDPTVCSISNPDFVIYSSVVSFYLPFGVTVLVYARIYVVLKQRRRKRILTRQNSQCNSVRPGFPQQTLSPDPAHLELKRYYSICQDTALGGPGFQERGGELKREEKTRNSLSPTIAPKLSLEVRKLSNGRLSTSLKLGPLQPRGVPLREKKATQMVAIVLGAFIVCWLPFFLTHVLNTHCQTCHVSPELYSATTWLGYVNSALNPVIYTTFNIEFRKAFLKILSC
Assay: qHTS of D3 Dopamine Receptor Antagonist: qHTS
Conditions: D3R cells, DiscoveRx beta-arrestin luminescence, antagonist mode; active compounds read low
In short: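 Cells expressing the human receptor were seeded at 1500 cells/well, incubated overnight at 37 degrees C in 5% CO2, then exposed to library compounds with dopamine controls for 90 minutes at 37 degrees C before luminescent detection.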
% is scaled to controls: 0 for no effect and ±100 for the full control effect.

Row | SMILES | max response, negative = inhibition
1 | CCN(CC)CCN(C(=O)c1cccc([N+](=O)[O-])c1)c1nc2ccc(OC)cc2s1 | 8.97%
2 | COc1ccc(/C=N/N=C/c2c[nH]c(=O)c(C#N)c2Nc2ccccc2)cc1 | 23.9%
3 | FC(F)(F)c1nc(-c2ccccc2)ncc1-c1nnnn1-c1ccccc1 | 16.8%
4 | COc1ccc(/C=N/NC(=O)Nc2ccc3nsnc3c2)c(OC)c1 | -16.9%
5 | CN1CCN(S(=O)(=O)c2ccc(N3CCN(c4ccccc4O)CC3)c([N+](=O)[O-])c2)CC1 | -19.5%
6 | COc1ccccc1C(c1nnnn1C(C)(C)C)N1CCN(Cc2ccccc2)CC1 (centres undefined) | -90.6% (active)
7 | Fc1ccc(N2CCN(Cc3cnc(Oc4ccc(Br)cc4)s3)CC2)cc1 | -67.9% (active)
8 | CCN1C(=S)N[C@@H](CCc2ccccc2)[C@H](C(=O)OC)[C@H]1C | -63% (active)
9 | N#CC1=C(N)C(C#N)(C#N)[C@H](c2ccsc2)[C@H]2COCC=C12 | -56% (active)
10 | Cc1ccc(C(=O)N/C(=C/c2ccc(-c3cccc([N+](=O)[O-])c3)o2)C(=O)NCCCN(C)C)cc1 | 10.3%
11 | CN(Cc1ccc(C(F)(F)F)cc1)C(=O)[C@H]1O[C@@H](n2cnc3c(N)ncnc32)[C@H](O)[C@@H]1O | 14.2%
12 | O=C1[C@H]2[C@@H](c3ccc(Cl)cc3)N3C(=O)N(c4cccc(F)c4)C(=O)[C@@]3(Cc3ccccc3)[C@H]2C(=O)N1C1CCCCC1 | -0.596%
13 | CCN1C(=O)[C@H]2[C@@H](c3ccccc3)N[C@]3(CCCN(Cc4ccc(C)cc4)C3=O)[C@H]2C1=O | -7.93%
14 | O=C1CCN(CCc2ccccc2)CCN1CCOc1ccccc1 | -8.76%
15 | O=C(Nc1cc(F)ccc1F)c1ccc2c(=O)n3c(nc2c1)CCC3 | 8.55%
16 | CCOC(=O)C1C(C)C(C(C)(C)C)N(S(=O)(=O)c2ccc(C)cc2)C1c1ccccc1 (centres undefined) | 15.8%
17 | COc1ncnc2c1ncn2CCCNCCN1CCOCC1 | 20.7%
18 | CC(C)OCC(O)CN1CCN(C(c2ccccc2)c2ccccc2)CC1 (centres undefined) | -50.4% (active)
19 | Cc1nn(CCOc2ccccc2)c(=O)n1-c1ccccc1F | -0.664%
20 | O=C1c2ccccc2C(=O)c2c1cccc2N1CCN(Cc2ccccc2)CC1 | -83% (active)
21 | COc1ccc(OC)c(NC(=O)CCN2CCC(C)CC2)c1 | -50.8% (active)
22 | CS(=O)(=O)/C(C#N)=C/c1cccn1S(=O)(=O)c1ccc([N+](=O)[O-])cc1 | -13.9%
23 | CCCNC(=O)c1cc(C2CCCCN2S(=O)(=O)c2ccc(C#N)cc2)on1 (centres undefined) | 15.7%

Row | SMILES | max response, negative = inhibition
24 | CN1CCN(C(=O)c2ccc(NC(=O)c3ccc(Br)o3)cc2)CC1 | 23.3%
25 | CCCCCC(=O)N1C[C@H](O)[C@@H](n2cc(COC(=O)c3ccccc3)nn2)C[C@@H]1c1ccc(C)cc1 | 8.87%
26 | c1ccc(-c2nccc(-c3ccc(-n4cnc5ccccc54)cc3)n2)nc1 | -53.4% (active)
27 | CC1(C(=O)NCc2ccc3c(c2)OCO3)CCN1C(=O)Cc1cccc2ccccc12 (centres undefined) | -2.93%
28 | Cc1cn([C@H]2C[C@H](O)[C@@H](CNC(=O)[C@H](N)Cc3cccnc3)O2)c(=O)[nH]c1=O | 22.6%
29 | O=C(c1cc(C(=O)N2CCN(c3ccc(F)cc3)CC2)cc([N+](=O)[O-])c1)N1CCN(c2ccc(F)cc2)CC1 | -2.24%
30 | COc1ccc(OCC(=O)Nc2ccc(N3CCC(C)CC3)cc2)cc1 | -0.541%
31 | CCOc1cc2[nH]c(=O)n(Cc3ccc(C(=O)NCCCN4CCCC4=O)cc3)c(=O)c2cc1OCC | 6.17%
32 | Cc1ccc(CNC(=O)Nc2nnc([C@H]3C[C@H](O)[C@@H](CO)O3)s2)cc1 | 10.5%
33 | O=Nc1c(O)cc(O)c2ccccc12 | 9%
34 | COC(=O)c1ccc(-n2cnc3ccccc32)nc1 | 3.06%
35 | CCOc1ccc(CCN2C(=O)C(=O)N([C@@H](Cc3ccc(O)cc3)CN3CCC[C@H]3CN3C(=O)C(=O)NC[C@@H]3CC(C)C)C[C@@H]2Cc2ccccc2)cc1 | -23.4%
36 | COc1ccc(C(C(=O)Nc2c(C)cccc2C)N2CCN(c3ccc(C)cc3)CC2)cc1 (centres undefined) | 11.5%
37 | CCCCN(CC)CCNC(=O)c1[nH]c(C)c(C(C)=O)c1C | -58.3% (active)
38 | O=C(N/N=C/c1ccc(Cl)cc1)c1nc2ccc([N+](=O)[O-])cc2c(=O)[nH]1 | 9.98%
39 | C#CCOCCOCCOCCNc1nc(N2CCN(C(=O)[C@H](C(C)C)n3cc(CCO)nn3)CC2)nc(N2CCN(C(=O)[C@H](C(C)C)n3cc(CCO)nn3)CC2)n1 | 8.41%
40 | Cc1ccc(OCCCC(=O)N2CCOCC2)c(C)c1 | 4.43%
41 | COc1cc(COCC(O)CN2CCN(Cc3ccc4c(c3)OCO4)CC2)cc(OC)c1OC (centres undefined) | -12.9%
42 | Nc1ccccc1-c1nc2ccncc2[nH]1 | -1.55%
43 | CC(C)Oc1cc(F)ccc1-c1cc(C(=O)Nc2cccc(Cl)c2)[nH]n1 | 0%
44 | C[C@H](NS(=O)(=O)c1ccc(Cl)cc1)C(=O)OCC(=O)N1CCOCC1 | -16.5%
45 | CC(C)Cn1cc(-c2cncc3nccn23)cn1 | 19.7%
46 | CCc1nc2c(OCCOc3ccccc3)cccn2c1N(C)C(=O)c1ccccc1F | 14.9%

Row | SMILES | max response, negative = inhibition
47 | CCc1ccccc1OCC(=O)Nc1nnc(C2CC2)s1 | -9.37%
48 | O=C(NCCS(=O)(=O)N1CCN(c2ccccc2)CC1)c1cc(=O)c2ccccc2o1 | 9.87%
49 | Cc1ccc(-c2cnc(C(O)c3cc(Cl)cc(Cl)c3)[nH]2)cc1 (centres undefined) | 17.6%
50 | Cc1ccc(CN2CCN(Cc3cccc(C)n3)CC2CCO)cc1 (centres undefined) | -24.5%
51 | CN(O)C(=S)c1ccccc1 | -113% (active)
52 | O=[N+]([O-])c1ccc(N2CCN(CC(O)COc3ccccc3)CC2)cc1 (centres undefined) | -27.1%
53 | O=C(Nc1ccc2c(c1)OCCO2)C(C1CC1)N1CCC(Cc2ccccc2)CC1 (centres undefined) | -73.1% (active)
54 | CC(=O)Nc1ccc(CNc2nc(NCCN(C)C)nc3cc(-c4ccccc4)sc23)cc1 | -24.6%
55 | CCOC(=O)C(C)n1cnc2c(nnn2-c2ccc(F)cc2)c1=O (centres undefined) | -1.26%
56 | Cc1ccc(-c2nc(CS(=O)(=O)CC(=O)NCc3ccc4c(c3)OCO4)c(C)o2)cc1 | -2.53%
57 | O=C(Nc1ccccc1)N1CCN(Cc2ccccc2)CC1 | -70.6% (active)
58 | Cc1ccc2[nH]cc(CCNC(=O)C3CCCCC3)c2c1 | 11.6%
59 | C=CCN(CC=C)CCOc1ccccc1[N+](=O)[O-] | -52.4% (active)
60 | Cc1ccc(N(CC(O)CN2CCCC2)S(=O)(=O)c2ccccc2)cc1 (centres undefined) | -57.8% (active)
61 | O=C(CC1NCCc2ccccc21)Nc1cccc(Cl)c1 (centres undefined) | -95.5% (active)
62 | CCOC(=O)N1CCN(S(=O)(=O)c2ccc(C(=O)Nc3ccc(F)cc3F)cc2)CC1 | -76.7% (active)
63 | Cc1cccc(C)c1NC(=O)CCCSc1nnc(-c2ccco2)n1-c1ccccc1 | -8.78%
64 | CC(=O)Nc1ccc2c3c(ccc([N+](=O)[O-])c13)CC2 | -18.8%
65 | OCCNc1nc(Nc2ccc(Cl)c(Cl)c2)nc2ccccc12 | -28.2%
66 | Cc1ccc(NC(=O)C2CCCN2S(=O)(=O)c2cccc3cccnc23)c(C)c1 (centres undefined) | 9.44%
67 | Cc1ccc(CN2CCN(c3ncccn3)CC2)c(C)c1 | -14.2%
68 | N#Cc1ccc(-c2nc3c(Cl)cc(C(F)(F)F)cn3c2Cc2ccccc2C(F)(F)F)cc1 | 8.9%
69 | COc1ccc(C2CC(=O)NC(=O)C2)cc1 | -22.1%

Row | SMILES | max response, negative = inhibition
70 | Cc1ccc(S(=O)(=O)N2CCCCC2)cc1NC(=O)CCNC(=O)c1ccccc1Cl | 25.5%
71 | COc1cccc(-c2cc3nc(NCc4ccccc4OC)n(C)c(=O)c3s2)c1 | 23.1%
72 | Cc1c(NS(=O)(=O)c2ccc(NC3CCCC3)c([N+](=O)[O-])c2)c(=O)n(-c2ccccc2)n1C | -21.5%
73 | C[C@H]1NS(=O)(=O)c2cc(Cl)ccc2O[C@@H]1c1ccccc1 | -18.7%
74 | C[N+](C)(C)CCNC(=O)c1c[nH]c2ccccc12 | 0%
75 | CCn1c(-c2ccncc2)n[nH]c1=S | 0.921%
76 | C[C@@H]1CN([C@@H](C)CO)C(=O)CCCn2nncc2CO[C@H]1CN(C)Cc1ccc(C(F)(F)F)cc1 | 20.1%
77 | CCOC(=O)[C@]12CCC=C1N(Cc1ccco1)C(=O)[C@H](CC(=O)NCc1cccc(C(F)(F)F)c1)C2 | -18.6%
78 | Cc1ccc2[nH]c(=O)c(CN3CCCCC3)c(-c3ccccc3)c2c1 | 16.1%
79 | Cc1ccc(NC(=S)N(CCN2CCCCC2)Cc2ccco2)cc1C | -70.4% (active)
80 | COC(=O)N(C)C[C@@H]1OCc2cnnn2CCCC(=O)N([C@@H](C)CO)C[C@@H]1C | -14.7%
81 | CCSc1ncnc2c(C#N)c3n(c12)CCCCC3 | -10.2%
82 | CN(C)C(CNC(=O)c1cc2ccccc2o1)c1ccccc1 (centres undefined) | -82.9% (active)
83 | N#Cc1ccc(CN2CCN(CC(=O)Nc3ccccc3C(=O)NC3CC3)CC2)cc1 | 1.04%
84 | CCOC(=O)N1CCN(Cc2nc(Cc3cccc(C(F)(F)F)c3)no2)CC1 | -50.2% (active)
85 | COc1ccc(S(=O)(=O)N2CCCCC2)cc1C(=O)NC1CCS(=O)(=O)C1 (centres undefined) | 22%
86 | COC(=O)c1ccc2nc(-c3cccc(Br)c3)c(Cc3ccc(OC)cc3C)n2c1 | -25.6%
87 | O=S1(=O)CC(N2CCN(Cc3ccccc3F)CC2)CN1Cc1cn(Cc2ccccc2)nn1 (centres undefined) | 0%
88 | CCN(Cc1ccncc1)C(=S)Nc1ccccc1C | 27.7%
89 | CN(C(=O)CN1CCN(c2cc(-c3ccc(OCc4ccccc4)cc3)ncn2)CC1)c1ccccc1 | 49%
